# According to publication PMC4336329 (PLoS ONE, 2015):
# In all, about 310,000 compounds went through this assay and about 14,000 (4.5%) showed an effect of 50% or more. The effect is printed as a negative number. What follows is part of a selection rich in strong results, with near analogues and random picks from the rest.
# Biological target: human ether-à-go-go-related gene (hERG) potassium channel (human, UniProt Q12809)
# Assay: primary screen, population patch clamp on CHO cells stably expressing hERG; higher = less effect of the substance
# 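Also: peak tail current of the secondary pulse compared with the same well before compound.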
# Chain of human ether-à-go-go-related gene (hERG) potassium channel (Q12809 whole entry, looked up): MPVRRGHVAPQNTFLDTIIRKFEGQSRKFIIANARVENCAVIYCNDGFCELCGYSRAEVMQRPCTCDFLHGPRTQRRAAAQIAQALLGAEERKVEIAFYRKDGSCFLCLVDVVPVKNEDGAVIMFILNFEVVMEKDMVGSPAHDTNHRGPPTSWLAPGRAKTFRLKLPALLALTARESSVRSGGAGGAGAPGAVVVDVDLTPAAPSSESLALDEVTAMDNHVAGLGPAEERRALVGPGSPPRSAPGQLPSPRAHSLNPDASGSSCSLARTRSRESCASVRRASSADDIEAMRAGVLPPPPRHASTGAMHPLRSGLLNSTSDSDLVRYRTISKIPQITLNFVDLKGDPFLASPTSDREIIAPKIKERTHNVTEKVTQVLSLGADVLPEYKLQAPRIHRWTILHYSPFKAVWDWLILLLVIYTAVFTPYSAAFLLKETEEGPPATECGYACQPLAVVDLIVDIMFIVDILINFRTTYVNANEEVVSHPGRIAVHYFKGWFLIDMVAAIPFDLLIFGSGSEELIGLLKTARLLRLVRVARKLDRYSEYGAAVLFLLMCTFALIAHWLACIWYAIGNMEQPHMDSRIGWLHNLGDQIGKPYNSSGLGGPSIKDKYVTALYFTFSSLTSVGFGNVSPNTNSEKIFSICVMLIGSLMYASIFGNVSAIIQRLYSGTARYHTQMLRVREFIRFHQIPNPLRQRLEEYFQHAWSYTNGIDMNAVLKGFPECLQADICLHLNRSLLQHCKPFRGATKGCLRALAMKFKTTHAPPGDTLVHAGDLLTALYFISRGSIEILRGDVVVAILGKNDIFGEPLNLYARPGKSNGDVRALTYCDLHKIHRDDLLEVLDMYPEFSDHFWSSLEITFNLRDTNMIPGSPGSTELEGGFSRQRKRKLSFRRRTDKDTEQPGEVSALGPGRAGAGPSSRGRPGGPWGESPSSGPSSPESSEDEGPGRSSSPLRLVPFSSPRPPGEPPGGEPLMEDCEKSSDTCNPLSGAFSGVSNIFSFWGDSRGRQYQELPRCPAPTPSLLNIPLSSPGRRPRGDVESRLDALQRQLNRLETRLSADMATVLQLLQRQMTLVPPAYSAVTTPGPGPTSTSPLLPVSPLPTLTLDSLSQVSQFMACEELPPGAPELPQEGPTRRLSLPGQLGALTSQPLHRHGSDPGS
row,Structure (SMILES),"hERG current change (%, negative = inhibition) at 10uM"
1,O=C(O)c1cccc(CN2C(=O)SC(Nc3ccccc3)C2=O)c1 (centres unmarked),2.16%
2,CCC(CC)CN1C(N(C)C)=NC[C@@H]1CC(C)C,-4.65%
3,Cc1cccc(NC(=O)CN2C(=O)c3ccccc3C2=O)c1C,0.742%
4,O=C(Nc1ccccn1)c1cccc(S(=O)(=O)N2CCOCC2)c1,-6.45%
5,CN(C)CCCN(C(=O)c1sc2ccccc2c1Cl)c1nc2ccc(F)cc2s1.Cl,-19.7%
6,O=C(CSc1nncn1-c1cccnc1)Nc1cccc(C(F)(F)F)c1,-57.7%
7,COc1ccc(NC(=O)Nc2nnc(N3CCC(C)CC3)s2)cc1OC,-0.885%
8,CCOc1cc(/C=C2\COc3ccccc3C2=O)ccc1OCC(=O)N(C)C,-10.3%
9,CCOC(=O)C1=NN(c2ccccc2)C2=NC(C)=C(C(=O)OC)C(c3cccs3)N12 (centres unmarked),-5.66%
10,O=C(C(NS(=O)(=O)c1cccc2nsnc12)c1ccccc1)N1CCN(c2ccccn2)CC1 (centres unmarked),-64.8%
11,O=C1C2CCCN2C(=O)N1CCCCN1CCN(CCO)CC1 (centres unmarked),-14.9%
12,c1ccc2nc3c(nc2c1)CCCC3,17.2%
13,COC(=O)c1cccc(-c2ccc(/C=N/N3C(=O)C4C5C=CC(C6CC56)C4C3=O)o2)c1 (centres unmarked),-8.32%
14,Cc1ccc(C(C)C)c(OCC(=O)Nn2c(=O)[nH]c3ccccc3c2=O)c1,-12.6%
15,Cn1c(SCC(=O)Nc2nc3ccccc3s2)nnc1-c1ccccc1,10.3%
16,Cc1ccc(-c2cc(C(=O)NCCc3ccccn3)c3ccccc3n2)c(C)c1,-51.1%
17,CCC(=O)Nc1cc(C(=O)O)ccc1Sc1ccc(C)cc1,4.85%
18,Oc1ccc(C[C@H]2CNCCN2CCc2cccc3ccccc23)cc1,-17.7%
19,COc1ccc(C(=O)N/C(=C\c2cn(S(=O)(=O)N(C)C)c3ccccc23)C(=O)N2CCN(C)CC2)cc1,-50.8%
20,CCOC(=O)CC(=O)c1cc(OC)c(OC)c(OC)c1,-3.44%
21,CCCNC(=O)C(Cc1cccc(Cl)c1)NC(=O)c1ccc(C#N)cc1 (centres unmarked),-11%

row,Structure (SMILES),"hERG current change (%, negative = inhibition) at 10uM"
1,Cc1ccc(-c2noc(C3CCCN(C(=O)c4ccc(C(C)(C)C)cc4)C3)n2)o1 (centres unmarked),-19.8%
2,CCCCCCCCCC(=O)N/N=C(\C)c1cccnc1,9.29%
3,COc1ccc(OC)c(/C=C/C(=O)Oc2ccc(C(C)=O)cc2)c1,13.8%
4,O=C(CN1CCN(S(=O)(=O)N2CCCCC2)CC1)Nc1ccc(Cl)c(Cl)c1,-28.2%
5,CCN(CC(=O)Nc1c(F)cccc1F)C(=O)C1CCN(c2ncnc3sc(C)c(C)c23)CC1,-57.8%
6,CCCCN(C(=O)c1ccc([N+](=O)[O-])s1)c1c(N)n(CCCC)c(=O)[nH]c1=O,-12.9%
7,Cc1ccccc1NC(=O)c1cccnc1,-7.59%
8,COc1ccc(C=O)cc1OS(=O)(=O)c1ccccc1[N+](=O)[O-],-3.35%
9,COc1cccc(CC(=O)NC2CCCN(Cc3ccc(Cl)cc3)C2)c1 (centres unmarked),-26.3%
10,CCCOc1ccc(-c2c(C(=O)N/N=C(\C)c3ccco3)nnn2-c2nonc2N)cc1,22.5%
11,CCOc1ccc(C(=O)NNC(=O)CCNC(=O)c2ccco2)cc1OC,12.9%
12,COc1ccc(NC2CCCN(C(=O)c3cccc(C)n3)C2)cc1OC (centres unmarked),18.5%
13,CCCCCn1nc(C(=O)N(CC(C)C)c2c(N)n(CCCC)c(=O)[nH]c2=O)c2ccccc2c1=O,-76.6%
14,CC1CCCN(C(=O)Cn2c3ccccc3c3nc4n(c(=O)c32)CCS4)C1 (centres unmarked),-3.59%
15,COc1ccc(NC(=O)C23CC4CC(C2)CC(n2cnc(Br)n2)(C4)C3)cc1Cl,3.08%
16,O=C(Nc1ccnn1C1CCN(Cc2cccc(OCCO)c2)CC1)C1CC1,0.219%
17,CN(C)CC/C=C1/c2ccccc2Sc2c(O)cc(Cl)cc21,-47.5%
18,O=C1c2ccccc2C(=O)N1CCc1nc2ccccc2c(=O)n1CCCn1ccnc1,-62.5%
19,C=CCn1c(COc2ccc(Cl)cc2)nnc1SCC(=O)N/N=C/c1ccccc1,-7.71%
20,O=C(Nc1ccc(Cl)cc1Cl)N1CCN(c2ncccn2)CC1,-21.1%
21,Cc1c(Cl)ccc2c(C(=O)O)cc(-c3ccccc3)nc12,-1.96%

row,Structure (SMILES),"hERG current change (%, negative = inhibition) at 10uM"
1,Cc1cccc(N2CCN(C(=O)c3ccc4c(c3)NC(=O)C(CSCc3cccc(F)c3)N4)CC2)c1C (centres unmarked),15.9%
2,Cc1sc2ncnc(NCCc3ccc(S(N)(=O)=O)cc3)c2c1C,12.6%
3,CN(CC(=O)Nc1ccc(C#N)cc1)Cc1ccc(Cl)cc1Cl,-66.8%
4,CCOC(=O)c1c(NC(=O)CSc2nnc(CNc3ccc(OC)cc3)n2C)sc(C)c1C,-21.7%
5,CC(=O)n1cc([C@H]2C=C(C(=O)O)O[C@@H](OCCCCO)C2)c2ccccc21,0.0595%
6,CC1CCN(c2ccccc2NC(=S)NC(=O)c2cccs2)CC1,-50.2%
7,N#CCCN(Cc1cccnc1)C(=O)Nc1ccc(Cl)c(Cl)c1,-26%
8,O=C(c1ccc2ccccc2c1)N1CCc2ccccc21,3.51%
9,COc1ccc(NC(C)=O)cc1S(=O)(=O)N1CCN(C/C=C/c2ccccc2)CC1,-69.3%
10,Cc1cccc(N2N=C(C(=O)Nc3ccc(Cl)c(S(=O)(=O)N4CCOCC4)c3)CCC2=O)c1,-52.4%
11,CCNS(=O)(=O)c1ccc(CCC(=O)NCc2ccccc2)cc1,-19.6%
12,CCOC(=O)c1oc2ccccc2c1NC(=O)c1cc(OC)cc(OC)c1,7.29%
13,Cn1c2ccccc2c2cnn(CC(=O)N3CCCCC3)c(=O)c21,-10.4%
14,O=C(C1CCN(C2CCN(Cc3ccc4c(c3)CCO4)CC2)CC1)N1CCOCC1,-26.6%
15,COc1cc2c(c(OC)c1OC)-c1ccc(O)c(=O)cc1[C@@H](N)CC2,-11.8%
16,CC(=O)c1cc(F)c(N2CCN(C(=O)COc3ccccc3F)CC2)cc1C,-7.84%
17,Cn1cc(CN2CCCC(C(=O)c3ccc(-c4ccccc4)c(F)c3)C2)cn1 (centres unmarked),-55.4%
18,O=C(c1ccccc1)N1CCC2(CC1)NCCc1[nH]cnc12,26.6%
19,N#Cc1c(C(F)(F)F)cc(-c2ccc(Cl)c(Cl)c2)nc1SCCN1CCOCC1,6.62%
20,COC(=O)[C@H](CCSC)NC(=O)c1cc2c(cn1)[nH]c1ccccc12,0.117%
